Shown are actives, neighbours in structure and some others; about 9.3% of the full set was active somewhere.
HCMV inh = blocks human cytomegalovirus replication | AID 1259415 | 410,000 tested, 4.5% active | HFF cells, HCMV-luciferase reporter, 72 h; hits give low values | activity change, negative = inhibition, % at 57.5 µM; in the data active = activity change below about -60%; inconclusive = no clear call, values can overlap the other calls; inactive = above about -39%
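HFF cells seeded 16 h at 37C, treated with compounds, infected with luciferase-reporter HCMV at MOI 1 PFU/cell; luciferase read at 72 h post infection, normalized to buffer-only and Salinomycin controls.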
Sm TGR block = inhibitors of Schistosoma mansoni thioredoxin glutathione reductase. purified TGR, DTNB reduction, TNB absorbance 405 nm. 360,000 tested, 3% active. Q962Y6. Potency, µM (series often up to 114 µM), for inactives: at the top dose activity change, negative = inhibition, usual class: inhibitors. AID 485364; note: potency is the fitted concentration of half-maximal effect; nearly all actives have a fitted effect of over 60% in size
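Kinetic colorimetric format: TGR-catalysed, NADPH-driven DTNB reduction monitored via TNB absorbance. Enzyme dispensed at 20 nM; compound exposure 15 min at room temperature before reaction start.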
VACV mCherry inh = vaccinia inhibition (mCherry reporter). Vaccinia virus mCherry reporter infection, fluorescence. Potency, µM (titrated, usually from 36.5 µM), for inactives: at the top dose activity change, negative = inhibition, usual class: inhibitors. 310,000 tested, 0.63% active. AID 720579; calls by dose curve; tested in A549 cells; note: potency is the fitted concentration of half-maximal effect; nearly all actives have a fitted effect of over 35% in size
Vaccinia Venus = inhibitors of vaccinia virus (Venus reporter); AID 720580; Vaccinia virus Venus reporter expression, fluorescence; Potency, µM (highest dose often 36.5 µM), without a hit: top-dose activity change, negative = inhibition, usual class: inhibitors; 330,000 tested, 0.46% active; calls by dose curve; tested in A549 cells; note: potency is the fitted concentration of half-maximal effect; nearly all actives have a fitted effect of over 30% in size
FMDV antiviral = blocks foot and mouth disease virus. FMDV antiviral cell-based qHTS. Potency, µM (titrated, usually from 57.9 µM), without a hit: top-dose activity change, negative = inhibition, usual class: inhibitors. 410,000 tested, 1.2% active; calls by dose curve; tested in HEK293T cells; note: read-out not given here; potency is the fitted concentration of half-maximal effect; nearly all actives have a fitted effect of over 45% in size
HCV inh = inhibitors of hepatitis C virus infection. Huh7.5.1 HCVcc-Cre infection, luciferase reporter, 44 h. Potency, µM (top dose mostly 41.8 µM), for inactives: at the highest dose activity change, negative = inhibition, hits mostly inhibitors. 340,000 tested, 3.4% active; note: potency is the fitted concentration of half-maximal effect
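Reporter virus HCVcc-Cre (~0.5 moi) infects cells exposed to compound; seeding density 1,000 cells/well with 4 h settling beforehand. Luminescence, 15 sec read, taken 44 h post-infection following a 15 min RT substrate incubation.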
* hit, by the source's call; i = inactive; u = inconclusive; x = no result given; + = active, no number. Unless noted, calls come from the whole dose curve; as a rule, active = well fitted curve in the direction sought with a large enough effect; inconclusive = small, poorly fitted or top-dose-only effect, or another doubt; inactive = no such curve, though single readings can be large; an effect the other way counts as inactive or inconclusive. % is set by controls: 0 for no effect and ±100 for the full control effect.

SMILES	HCMV inh	Sm TGR block	VACV mCherry inh	Vaccinia Venus	FMDV antiviral	HCV inh
Cc1ccc(CSc2nnc(Nc3ccc(C)cc3)s2)cc1	9	1%	x	x	-5%	-9%
O=C(Nc1ccccc1N1CCN(C(=O)c2ccccc2)CC1)c1ccc([N+](=O)[O-])o1	u	-29%	11µM*	u	0%	u
COc1ccccc1OCC(=O)N/N=C/C=C/c1ccc([N+](=O)[O-])o1	-38	45µM*	u	u	-27%	u
O=C(COC(=O)CCC(=O)c1ccc(Cl)cc1)NCc1ccco1	12	18µM*	i	-11%	4%	18%
CCn1c2ccccc2c(=O)c2ccccc21	-29	5%	-5%	-9%	-12%	u
CCCCCn1c(N2CCN(Cc3ccccc3)CC2)nc2c1c(=O)[nH]c(=O)n2C	-33	4%	x	x	-1%	10µM*
COC(=O)C1=C(N)N(c2ccccc2C(F)(F)F)C2=C(C(=O)CCC2)C1c1ccc2c(c1)OCO2 (stereo unspecified)	u	-4%	x	u	-28%	u
CCCc1nnc(NC(=O)CCC(=O)N2CCN(Cc3ccc(OC)c(F)c3)CC2)s1	-76*	-2%	x	x	u	u
O=C(NCCc1csc(-c2ccccc2)n1)c1c(F)cccc1Cl	-70*	1%	-10%	-5%	13%	u
Cc1ccc2c(=O)cc(C(=O)Nc3sc4c(c3C(=O)NCC3CCCO3)CCC4)oc2c1 (stereo unspecified)	-11	1%	-19%	-4%	-16%	x
O=c1oc(Cl)c(Cl)c2ccccc12	u	3.2µM*	-17%	-30%	u	-4%
O=C1NCC(c2ccccc2)C1C(=O)N/N=C\c1ccc(-c2cccc(Cl)c2Cl)o1 (stereo unspecified)	-9	-12%	x	-23%	-18%	-23%
CCOc1ccc(CCNC(=O)c2cc3c(-c4cccc(OC)c4)nn(C)c3s2)cc1OCC	-63*	3%	u	u	u	x
COc1ccc(NC(=O)CN(C)CC(=O)NC2CCCCC2C)cc1 (stereo unspecified)	-2	-7%	i	-14%	-2%	-18%
CC(C(=O)Nc1ccccc1-c1ccccc1)N1CCN(Cc2ccccc2)CC1 (stereo unspecified)	38	16%	-18%	-15%	u	-21%
Cc1cccc(Cc2cnc(NC(=O)C3Cc4ccc(C)cc4C(=O)O3)s2)c1 (stereo unspecified)	6	2%	5%	0%	-15%	x
Cc1ccc(CNC(=O)C(OC(=O)c2cccs2)C(C)C)cc1 (stereo unspecified)	-20	-21%	u	-5%	-29%	8%
COc1ccccc1C(=O)N/C(=C\c1ccc(Br)cc1)C(=O)NCCCO	31	17%	x	x	-6%	4%
Cc1ccc(S(=O)(=O)N2CCC[C@H]2C(=O)Nc2ccccc2C)cc1	-2	x	i	7%	-2%	-18%
CC(C)(C)[C@H]1C=C(C(=O)N2CCN(Cc3ccccc3)CC2)O[C@@H](OCc2ccc(CO)cc2)C1	-32	-32%	i	-28%	-9%	20%
O=S(O)OC1CS(=O)(=O)CC1c1ccccc1 (stereo unspecified)	11	14%	x	x	-21%	1%
COCCCNC(=O)c1ccc2c(=O)n(Cc3ccc(Cl)cc3)c(=S)[nH]c2c1	-30	12%	x	x	-5%	8%
Cn1c2c(c(=O)n(C)c1=O)CN(CC1CCCO1)CN2 (stereo unspecified)	69	16%	-18%	-20%	-14%	13%
CC(=O)c1ccc(N2CCN(C(=O)c3ccc(-c4ccccc4)cc3)CC2)cc1	-66*	-4%	i	-9%	-8%	4%
Cc1cc(C)c(OCC(=O)N2CC=C(c3ccccc3)CC2)c(C)c1	-67*	1%	x	x	0%	-29%
SMILES	HCMV inh	Sm TGR block	VACV mCherry inh	Vaccinia Venus	FMDV antiviral	HCV inh
CC(C)C[C@H](NC(=O)c1nc[nH]c1C(=O)N[C@@H](CC(C)C)C(=O)OC(C)(C)C)C(=O)OC(C)(C)C	-23	-11%	u	10µM*	40µM*	u
NC(c1csc(Nc2cnccn2)n1)C1CCCCC1 (stereo unspecified)	-68*	x	-21%	-11%	0%	x
Cc1nn(C)c(C)c1CNC(=O)c1cc2n(n1)C(C(F)(F)F)CC(c1cccs1)N2 (stereo unspecified)	-69*	-7%	-19%	-23%	x	u
CC(=O)c1nc(N2CCN(S(=O)(=O)c3ccc(C)cc3)CC2)c2ccccc2n1	x	x	i	-16%	x	x
O=C(NCc1ccco1)c1nc2nc(-c3cccs3)cc(C(F)(F)F)n2n1	178	32µM*	x	x	-1%	-27%
Cc1nn(Cc2ccc(Cl)c(Cl)c2)c(C)c1NC(=O)c1noc2c1CCc1ccccc1-2	-39	12%	u	-16%	u	x
COc1ccc(Oc2ncc3nc(-c4cccs4)c(=O)n(C)c3n2)cc1	x	x	x	x	6%	x
NC(=O)C1CCN(C(=O)c2ccc(Oc3ccccc3)cc2)CC1	25	6%	x	x	17%	0%
O=C(COc1ccc(Cl)cc1)NCc1nnc(SCC(=O)Nc2ccc3c(c2)OCCO3)o1	64	0%	-1%	2%	-8%	-6%
Cc1sc2ncnc(N3CCN(S(=O)(=O)c4ccc(C(C)(C)C)cc4)CC3)c2c1C	-82*	x	x	x	u	5.6µM*
CC(=O)Nc1ccc2nc(NS(=O)(=O)c3ccc(C)cc3)sc2c1	u	7%	i	-7%	88%	-3%
O=C(c1ccc(Cl)c(S(=O)(=O)N2CCCC2)c1)N1CCN(c2ccc(F)cc2)CC1	-87*	7%	u	-27%	u	u
CCN(CC)CCNC(=O)c1ccc2c(=O)n3nc(Nc4ccccc4OC)sc3nc2c1	-101*	0%	u	-21%	-10%	x
O=C(Nc1cccc(F)c1)c1ccc2oc(=O)n(Cc3ccccc3)c2c1	-68*	-2%	-17%	-12%	u	x
O=C(CCN1C(=O)/C(=C/c2ccc(Cl)cc2)SC1=S)NC1C=CS(=O)(=O)C1 (stereo unspecified)	-14	3%	x	x	5%	12%
Cc1ccc(NC(=S)NNC(=O)c2c(Cl)c(C)nn2C)cc1	-73*	-3%	i	-11%	0%	1%
O=C(NCCCN1CCOCC1)C(=O)N/N=C/c1c(Cl)cccc1Cl	-39	x	-4%	8%	20%	8%
CN(CCc1ccccc1)C(=O)c1cccc(NC(=O)Cc2cccc(NC(=O)C3CCN(C(=O)C4CCCC4)CC3)c2)c1	-9	x	-15%	-26%	-20%	u
CNS(=O)(=O)c1cc(Nc2ncnc3sccc23)ccc1C	u	2%	x	x	u	u
O=C(/C=C/c1ccccc1Cl)Nc1cccc(S(=O)(=O)NC2=NCCCCC2)c1	50	7%	-6%	-26%	24%	u
CCOC(=O)N1CCC(NCCNC(=O)c2ccco2)CC1	-1	-2%	x	x	-7%	10%
